The record followed here is PubChem BioAssay (NCI).

About 83,000 compounds went through this panel and 20% of them were active in at least one assay; those are over-represented in the sample as a whole.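 How to read the values: 0–100, growth inhibition (40 = 60% inhibited); 0, no net growth; -100 to 0, cell death (-40 = 40% of starting cells died; -100 = all dead).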 Unmarked numbers belong to inactive results. Calls of active or inactive are those of the source. How the source made its calls: active means growth percent below 10; inactive means the rest.

Among the test systems are SR leukemia; RPMI-8226 leukemia; OVCAR-8 ovarian; OVCAR-5 ovarian; OVCAR-4 ovarian; SK-OV-3 ovarian; IGROV1 ovarian; OVCAR-3 ovarian; HS 578T breast; NCI/ADR-RES ovarian; T-47D breast; BT-549 breast; MDA-MB-435 melanoma; SW-620 colon; MCF7 breast; HCT-116 colon; HCC-2998 colon; KM12 colon.
Common to all, as to test: NCI-60 one-dose screen, 48 h (100 = growth as untreated, 0 = no growth, -100 = all killed)
Conditions in all cases: 10 µM unless noted

Turning to `C#COc1cccc(Nc2ncnc3ncc(NC(=O)CCl)cc23)c1`, the growth in the test on SR leukemia is 16.2% [6.25 µM]; in the test on RPMI-8226 leukemia, 52.9% [6.25 µM]; in the test on OVCAR-8 ovarian, 10.3% [6.25 µM]; in the test with OVCAR-5 ovarian, 31.5% [6.25 µM]; in the test on OVCAR-4 ovarian, 32.6% [6.25 µM]; in the test with SK-OV-3 ovarian it was 53.1% [6.25 µM]. For the same molecule, the growth in the test on IGROV1 ovarian was -42.4% [6.25 µM] (active); with OVCAR-3 ovarian it was -56.4% [6.25 µM] (active); in the test on HS 578T breast it was 43.4% [6.25 µM]; with NCI/ADR-RES ovarian, 12% [6.25 µM]; in the test on T-47D breast, 30.5% [6.25 µM]; with BT-549 breast it was 28.6% [6.25 µM]. The growth with MDA-MB-435 melanoma is 17.1% [6.25 µM]; in the test on SW-620 colon it was -55.1% [6.25 µM] (active); in the test with MCF7 breast, -0.408% [6.25 µM] (active); in the test with HCT-116 colon it was -32.6% [6.25 µM] (active); with HCC-2998 colon, 51.5% [6.25 µM]; in the test with KM12 colon it was 15.7% [6.25 µM].

For `Cc1noc(C)c1C(=O)OCc1coc2ccccc2c1=O`, the growth is 45.3% in the test on SR leukemia; 30.1% in the test with RPMI-8226 leukemia; 91.8% with OVCAR-8 ovarian; 71.6% in the test with OVCAR-5 ovarian; 62.8% in the test with OVCAR-4 ovarian; 109% in the test with SK-OV-3 ovarian. Moreover, the growth in the test with IGROV1 ovarian is 82.6%; with OVCAR-3 ovarian, 44.9%; in the test on HS 578T breast, 78.3%; with NCI/ADR-RES ovarian, 90.7%; with T-47D breast, 28%; in the test on BT-549 breast, 69.2%. Moreover, the growth with MDA-MB-435 melanoma is 59.8%; with SW-620 colon, 32.1%; in the test with MCF7 breast, 49.6%; with HCT-116 colon, 41.4%; in the test with HCC-2998 colon, 105%; in the test on KM12 colon, 95.8%.

With `CCOC(=O)c1cn2ncnc(Oc3ccc(NC(=O)NC4CCCCC4)c(Cl)c3)c2c1C`, the growth is 73.8% in the test with SR leukemia; 90.9% in the test with RPMI-8226 leukemia; 74% in the test with OVCAR-8 ovarian; 93.5% in the test on OVCAR-5 ovarian; -0.664% (active) with OVCAR-4 ovarian; 108% with SK-OV-3 ovarian. The growth in the test on IGROV1 ovarian was 81.4%; in the test on OVCAR-3 ovarian it was 109%; with HS 578T breast, 36.1%; in the test with NCI/ADR-RES ovarian it was 59%; in the test on T-47D breast, 85%; with BT-549 breast, 90.4%. The growth in the test with MDA-MB-435 melanoma is 85.6%; with SW-620 colon it was 81.6%; in the test on MCF7 breast, 51.7%; in the test on HCT-116 colon it was 81.4%; with HCC-2998 colon it was 94.6%; in the test on KM12 colon, 96.9%.

Regarding `O=C1COCCN1c1ccc(Nc2nc(Cl)nc(OCc3cn(Cc4ccccc4)nn3)n2)cc1`, the growth is 8.29% (active) in the test with SR leukemia; 67.9% in the test with RPMI-8226 leukemia; 79.6% with OVCAR-8 ovarian; 105% in the test on OVCAR-5 ovarian; 83% with OVCAR-4 ovarian; 88.8% in the test with SK-OV-3 ovarian. The growth is 62.6% in the test on IGROV1 ovarian; 89.4% in the test on OVCAR-3 ovarian; 85.3% in the test on HS 578T breast; 101% with NCI/ADR-RES ovarian; 68.6% with T-47D breast; 90.3% in the test with BT-549 breast. Besides, the growth in the test with MDA-MB-435 melanoma was 96.2%; with SW-620 colon it was 88.6%; in the test with MCF7 breast it was 62.4%; with HCT-116 colon, 91.9%; with HCC-2998 colon, 63.7%; in the test with KM12 colon, 90.5%.

Consider `Cc1ccccc1/C=C1\CN(C(=O)OC(C)(C)C)C/C(=C\c2ccccc2C)C1=O`, for which the growth with SR leukemia is 8.93% (active); with RPMI-8226 leukemia it was -23.7% (active); in the test with OVCAR-8 ovarian, 17.1%; in the test on OVCAR-5 ovarian, 51.1%; with OVCAR-4 ovarian it was -2.97% (active); with SK-OV-3 ovarian it was 74.9%. In addition, the growth with IGROV1 ovarian is 26%; in the test on OVCAR-3 ovarian, -30.9% (active); in the test with HS 578T breast, 31.2%; with NCI/ADR-RES ovarian, 15.7%; in the test on T-47D breast it was 51.8%; in the test with BT-549 breast it was 70.3%. The growth is 12% with MDA-MB-435 melanoma; 5.37% (active) in the test on SW-620 colon; 19.2% in the test on MCF7 breast; -53.9% (active) in the test with HCT-116 colon; 3.27% (active) in the test with HCC-2998 colon; -32.8% (active) in the test on KM12 colon.

In the case of `COc1ccc(-c2nn(-c3ccccc3)cc2/C=C2/SC(=S)N(C)C2=O)cc1`, the growth in the test on SR leukemia was 29.3%; in the test on RPMI-8226 leukemia, 89.8%; in the test on OVCAR-8 ovarian it was 49.8%; in the test on OVCAR-5 ovarian, 76.3%; with OVCAR-4 ovarian, -24% (active); in the test on SK-OV-3 ovarian, 90.8%. Moreover, the growth with IGROV1 ovarian is 33.3%; with OVCAR-3 ovarian, 53%; in the test on HS 578T breast it was 39.3%; in the test with NCI/ADR-RES ovarian it was 74.5%; in the test on T-47D breast, 35.1%; in the test with BT-549 breast, 102%. Besides, the growth with MDA-MB-435 melanoma is 84.9%; in the test with SW-620 colon, 66.8%; with MCF7 breast, 75.3%; in the test on HCT-116 colon, 31%; in the test with HCC-2998 colon it was 98.9%; in the test with KM12 colon it was 98.4%.

As for `O=C(Cn1c(-c2ccc([N+](=O)[O-])cc2)nc2ccccc21)NNC(=O)c1cccnc1`, the growth with SR leukemia was 75.9%; in the test with RPMI-8226 leukemia it was 77.6%; with OVCAR-8 ovarian, 85.1%; in the test on OVCAR-5 ovarian, 101%; in the test on OVCAR-4 ovarian, 96.5%; in the test on SK-OV-3 ovarian, 102%. The growth is 63.3% with IGROV1 ovarian; 97.3% in the test on OVCAR-3 ovarian; 101% with HS 578T breast; 87.9% with NCI/ADR-RES ovarian; 71.2% in the test with T-47D breast; 97% in the test on BT-549 breast. Moreover, the growth with MDA-MB-435 melanoma is 86.2%; with SW-620 colon, 103%; in the test on MCF7 breast, 25.9%; in the test with HCT-116 colon, 82.1%; in the test with HCC-2998 colon, 98.5%; with KM12 colon, 87.2%.

In the case of `CC1Cc2c(Cl)ncnc2N(C)c2ccc(F)cc21` (centres undefined), the growth was 95.3% in the test with SR leukemia; 98.4% with RPMI-8226 leukemia; 91.9% in the test on OVCAR-8 ovarian; 99.9% with OVCAR-5 ovarian; 95.4% with OVCAR-4 ovarian; 89.6% with SK-OV-3 ovarian. Besides, the growth in the test with IGROV1 ovarian is 105%; in the test on OVCAR-3 ovarian, 106%; in the test on HS 578T breast, 64.1%; in the test with NCI/ADR-RES ovarian it was 101%; with T-47D breast it was 92.5%; in the test with BT-549 breast, 108%. Also, the growth in the test on MDA-MB-435 melanoma is 102%; with SW-620 colon it was 106%; in the test on MCF7 breast, 97.9%; with HCT-116 colon it was 87.5%; in the test with HCC-2998 colon it was 103%; in the test on KM12 colon, 99.9%.
